Source: PubChem (several laboratories)
HCT116 bCat-KO = primary screen for growth suppressors in beta-catenin knockout HCT116 cells (colon tumor, human). HCT116 beta-catenin knockout viability, CellTiter-Glo, 60 h; hits give low values. viability, % at 10 µM. 1.5% of 140,000 active;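 active = viability at or under a set limit, the compound median less 4 SD, cut at about 6% in these data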
Autophagy HCS = autophagy modulators in MEF cells, primary screen, imaging, high-content, MEF GFP-LC3; calls only at 10 µM (by protocol); 0.98% of 190,000 active; MEF GFP-LC3 puncta imaging; test concentration mostly 10 µM;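 active = percentage of spot-positive cells more than 3 SD above its plate mean, without a fluorescence outlier flag or 80% toxicity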
L major viab = Leishmania major promastigote growth inhibition, primary screen; AID 1063, 2008; Leishmania major promastigotes, resazurin fluorescence viability; inhibition, % at 10 µM; 9% of 200,000 active; in the data active = inhibition above about 50%;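 note: promastigotes grown with compound for 44 hours at 28 °C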
Ins promoter up = insulin promoter activators in MIN6 cells, imaging, high-content screening, mouse beta cells; 0.3% of 190,000 active; z-score at 5 µM; MIN6 insulin promoter-GFP reporter; hits give high values;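 active = z-score above 3 at 5 µM with at least 500 cells counted in the well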
Insulin prom inh = inhibitors of insulin promoter-driven GFP, primary screen, imaging, TRM-6 cells (human fetal islet line), eGFP reporter, cell count; inhibition, % at 2 µM; AID 1273, 2008; reporter expression induced with tamoxifen; 0.9% of 130,000 active;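 active = inhibition above the mean plus 3 SD, with well images judged a real hit on visual review, cut at about 60% in these data, passing the limit was not always enough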
HCT116 PTEN-null = growth suppression of PTEN-null HCT116, primary screen, cell-based, CellTiter-Glo; HCT116 PTEN-null viability, 60 h; hits give low values; viability, % at 10 µM; 1.2% of 140,000 active;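 active = viability at or below a set limit, 4 SD under the median of all tested compounds, cut at about 3.7% in these data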;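 note: PTEN knockout HCT116 line with beta catenin targeted HCT116 as companion control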
Of the large screens only hits and unclear results are named; the others gave an inactive call. Rows were chosen to be rich in hits. Some 9.6% of all compounds tested hit in one or more screens of this group.

Cc1[nH]c2ccccc2c1C(c1ccncc1)N1CCCCC1 (stereo unspecified)	none (no result: HCT116 bCat-KO, Insulin prom inh, HCT116 PTEN-null)
NC(=O)c1ccccc1NC(=O)c1ccccc1S(=O)(=O)c1ccccc1[N+](=O)[O-]	L major viab 65
CC(C)NC(=O)C1CCCN(S(=O)(=O)c2cccs2)C1 (stereo unspecified)	none
CCOC(=O)C1=C(C)NC2=C(C(=O)CC(c3cccs3)C2)C1c1cccs1 (stereo unspecified)	Autophagy HCS active
CCCCC1=CC2=C(c3ccco3)C(=O)C(C)(OC(=O)c3ccc(OC)cc3)C(=O)C2=CN1Cc1ccc(OC)cc1 (stereo unspecified)	none (no result: HCT116 bCat-KO, Autophagy HCS, L major viab, Insulin prom inh, HCT116 PTEN-null)
CCOc1ccc(-c2nnc(-c3ccncc3)o2)cc1	none
Cc1cc2c(cc1C)NC(c1c(C)n(C)n(-c3ccccc3)c1=O)C1=C(CC(C)(C)CC1=O)N2 (stereo unspecified)	L major viab 100
CCc1cc(C(=O)N=Nc2c(O)[nH]c3ccc([N+](=O)[O-])cc23)c2ccccc2n1	none
CC(C)Cn1c(N2CCN(CC(=O)Nc3ccc(Cl)cc3)CC2)nc2ccccc21	L major viab 86 (no result: HCT116 bCat-KO, HCT116 PTEN-null)
O=C(O)c1ccccc1N/N=C/c1cc(Br)cc(Br)c1O	none (no result: HCT116 bCat-KO, Autophagy HCS, L major viab, Insulin prom inh, HCT116 PTEN-null)
Cc1nn(Cc2ccc(F)cc2)c(C)c1NC(=O)c1cc(-c2ccc3c(c2)OCO3)on1	none (no result: Insulin prom inh)
Cc1ccccc1C(=O)N/N=C/c1ccc([N+](=O)[O-])s1	HCT116 bCat-KO 3.6, L major viab 100.4, HCT116 PTEN-null 2.6 (no result: Ins promoter up)
COc1cccc(CNC(=O)C(c2ccc(Cl)cc2)C(C)C)c1 (stereo unspecified)	L major viab 57
Cc1ccccc1-n1nc(C(=O)c2cccs2)cc(-c2nc3ccccc3[nH]2)c1=N	Autophagy HCS active, L major viab 98
CCN(C)c1ccc(/C=N\n2nnnc2N)cc1	Autophagy HCS active
O=C(c1cc([N+](=O)[O-])cc([N+](=O)[O-])c1)N1CCCc2ccccc21	L major viab 79 (no result: HCT116 bCat-KO, Insulin prom inh, HCT116 PTEN-null)
Fc1ccccc1C(c1nnnn1C1CCCC1)N1CCN(Cc2ccccc2)CC1 (stereo unspecified)	L major viab 61 (no result: Ins promoter up)
CC1CCN(CCC(=O)Nc2ccc(Br)cc2)CC1	none (no result: HCT116 bCat-KO, Ins promoter up, HCT116 PTEN-null)
O=C(NC1CCCC1)C1CC(=O)N(C2CCCCCCC2)C1 (stereo unspecified)	none (no result: Ins promoter up)
COc1cccc(CNc2ccc3c(c2)ncn3C(C)C)c1OC	none (no result: Autophagy HCS, Insulin prom inh)
CCn1c(C(=O)NC(C)c2ccc3c(c2)OCCO3)cc2sccc21 (stereo unspecified)	none (no result: Insulin prom inh)
O=C(NC(CO)Cc1ccc([N+](=O)[O-])cc1)C(Cl)Cl (stereo unspecified)	L major viab 63
CCOc1ccc(C2=NNC(c3cccnc3)=Nc3ccc(OC)cc32)cc1	none (no result: HCT116 bCat-KO, Ins promoter up, Insulin prom inh, HCT116 PTEN-null)
CC1CCN(CCCNC(=O)c2ccc(CS(=O)(=O)Cc3ccccc3F)o2)CC1	none
N=c1c2c(n(Cc3ccc(Cl)c(Cl)c3)c3c1CCC3)CCCC2	L major viab 100.2, Ins promoter up inconclusive (no result: Insulin prom inh)
S=C(NCC1CCCCC1)Nc1cccnc1	none (no result: Insulin prom inh)
COC(=O)Cn1c(C(=O)N2CCCC2)cc2c1C[C@H]1CN(C(=O)c3ccccc3)[C@@](Cc3ccc(F)cc3)(C(=O)OC)[C@@H]21	none
COc1ccc(NC(=O)c2ccccc2NS(=O)(=O)c2ccc(C)cc2)c([N+](=O)[O-])c1	none
C/C(=N\NC(=O)c1nn(C)cc1Br)c1cccc(NC(=O)c2ccncc2)c1	L major viab 63
O=C(c1ccc(N2CCCCCC2)c([N+](=O)[O-])c1)N1CCc2ccccc21	L major viab 89
COc1ccc([N+](=O)[O-])cc1NC(=O)COC(=O)c1ccccc1C(=O)c1ccccc1	L major viab 92
Cc1[nH]n(-c2ccccc2)c(=O)c1C(C[N+](=O)[O-])c1ccc(Cl)cc1 (stereo unspecified)	none
C=CCn1c(SCc2cccnc2)nnc1-c1ccncc1	none (no result: Insulin prom inh)
CC(=O)Nc1ccc(-c2csc(NC(=O)CCCc3cccs3)n2)cc1	L major viab 75.4
COC(=O)C1=C(C)N(Cc2ccco2)C(=O)/C1=C\c1ccc([N+](=O)[O-])cc1	L major viab 99 (no result: HCT116 bCat-KO, Insulin prom inh, HCT116 PTEN-null)
COc1ccccc1N1CCN(CC(=O)Nc2ccc(CN3CCCCC3)cc2)CC1	L major viab 64
CC1=C(C(=O)OC2CCCC2)C(c2ccc(C)o2)C2=C(CC(c3cccs3)CC2=O)N1 (stereo unspecified)	L major viab 83.4
CC(C)(C)c1ccc(C(=O)Nc2cnccn2)cc1	none
O=C(O)COCC(=O)NC1CCN(Cc2ccccc2)CC1	none (no result: HCT116 bCat-KO, Autophagy HCS, L major viab, Insulin prom inh, HCT116 PTEN-null)
CC(CNC(=O)C(C)C)NC(=O)C(C)C (stereo unspecified)	none
O=C(NCCCNc1ccc(C(F)(F)F)cc1[N+](=O)[O-])c1ccc(F)cc1	none (no result: Ins promoter up)
O=C(N/N=C/c1ccc(O)cc1)Nc1cccc2nsnc12	L major viab 53.9 (no result: HCT116 bCat-KO, Insulin prom inh, HCT116 PTEN-null)
COc1ccc(Nc2nc3c(C)cccc3cc2C#N)c(OC)c1	Autophagy HCS active
O=[N+]([O-])c1ccc(-c2c[nH]c(=S)[nH]2)cc1	none (no result: HCT116 bCat-KO, Autophagy HCS, L major viab, Insulin prom inh, HCT116 PTEN-null)
N#Cc1c(NCCN)nc(NCc2ccccc2)c2c1CCN(Cc1ccccc1)C2	Autophagy HCS active, L major viab 97 (no result: HCT116 bCat-KO, HCT116 PTEN-null)
COC(=O)c1cccc(NC(=S)N2CCCCC2)c1	none (no result: HCT116 bCat-KO, HCT116 PTEN-null)
O=C(O)c1cc(N2C(=O)C3C4C=CC(C4)C3C2=O)ccc1N1CCOCC1 (stereo unspecified)	none (no result: HCT116 bCat-KO, Insulin prom inh, HCT116 PTEN-null)
Cc1nnc(NC(=O)c2oc3cc(C)c(C)cc3c2C)s1	Autophagy HCS active (no result: Insulin prom inh)
CCOC(=O)c1oc2nc(CC(C)C)c3c(c2c1N)CCCC3	none (no result: HCT116 bCat-KO, Autophagy HCS, L major viab, Insulin prom inh, HCT116 PTEN-null)
O=C(NCCCn1ccnc1)c1cccc(S(=O)(=O)N2CCCCCC2)c1	none
COc1ccc(C(=O)C(/C=N/O)=N/Nc2ccc(F)cc2)cc1	none (no result: HCT116 bCat-KO, HCT116 PTEN-null)
Cc1ccc(C(=O)NC(=C(Cl)Cl)S(=O)(=O)c2ccc(Cl)cc2)cc1	none (no result: HCT116 bCat-KO, HCT116 PTEN-null)
C=CCc1cc(Cl)ccc1OCCCNCCO	L major viab 98 (no result: HCT116 bCat-KO, Ins promoter up, Insulin prom inh, HCT116 PTEN-null)
Cc1ccc(OCC(=O)N/N=C/C=C/c2ccco2)cc1	L major viab 76 (no result: Insulin prom inh)
COc1ccc(-c2cn3c(C)c(C(=O)Nc4cccc(NC(C)=O)c4)sc3n2)cc1	none (no result: Ins promoter up)
CCOC(=O)c1nc2sc3c(c2c(=O)[nH]1)CCCC3	none
COC(=O)C(NC(=O)c1ccc(F)cc1)(Nc1ncc(S(=O)(=O)c2ccc([N+](=O)[O-])cc2)s1)C(F)(F)F (stereo unspecified)	L major viab 58 (no result: Ins promoter up)
Cc1ccccc1Cn1nnc2c1C(=O)c1ccccc1C2=O	none (no result: Ins promoter up)
O=C(NC1CCN(Cc2ccccc2)CC1)c1cncc(Br)c1	L major viab 67 (no result: HCT116 bCat-KO, Ins promoter up, HCT116 PTEN-null)
COC(=O)c1cn(-c2ccccc2)nc1-c1ccc(OC)cc1	none (no result: HCT116 bCat-KO, HCT116 PTEN-null)
Fc1ccc(OCCCCCCN2CCCC2)cc1	L major viab 95 (no result: Insulin prom inh)
CC(OC(=O)c1nsc(Cl)c1Cl)C(=O)NCc1ccco1 (stereo unspecified)	none
COc1cc(C)c(S(=O)(=O)N2CCN=C2c2ccccc2)cc1C	L major viab 93.5
Cc1ccccc1-n1c(=O)c2ccccc2n2c(=O)[nH]nc12	none
CC(C)(C)NC(=O)C(c1ccncc1)N(Cc1ccco1)C(=O)c1ccc(-c2ccccc2)[nH]1 (stereo unspecified)	L major viab 74 (no result: HCT116 bCat-KO, HCT116 PTEN-null)
